# Bioassay records deposited in PubChem by National Center for Advancing Translational Sciences (NCATS).
# Only some compounds are listed: those with a hit (about 19% of all), similar ones and a draw of the others.
# IL-1B inflam inh = qHTS for Inhibitors of Inflammasome Signaling: IL-1-beta AlphaLISA Primary Screen; THP-1 LPS/ATP IL-1B secretion, AlphaLISA, 16 h; active compounds read low; activity change, % at 57.5 µM; 4.7% of 360,000 active; in the data active = activity change below about -50%; inconclusive = mostly about -30% to -49%
#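 THP-1 cells pretreated 1 hr with compounds (up to 57.5 uM final), then stimulated with LPS (250 ng/mL final) plus ATP (1.25 mM final); secreted IL-1B measured by AlphaLISA after 16 hr, decreased signal indicating inhibition.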
# TDP1 cell CPT = qHTS for Inhibitors of human tyrosyl-DNA phosphodiesterase 1 (TDP1): qHTS in cells in presence of CPT; chicken DT40 Tdp1-/-;hTDP1 cells + 20 nM CPT, ATP luminescence, 48 h; AID 686979, 2013; Potency, µM (series often up to 46.2 µM), for the others: at the top dose activity change, negative = growth inhibition, usual class: inhibitors; 12% of 420,000 active; note: potency is the fitted concentration of half-maximal effect; nearly all actives have a fitted effect of over 55% in size
#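 Cell growth measured by CellTiter-Glo luminescence after a minimum 48 h, 37 C compound exposure with 20 nM CPT in Tdp1-knockout DT40 cells stably expressing hTDP1, seeded 400/well; qHTS titration format.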
# DT40 TDP1 no CPT = qHTS for Inhibitors of human tyrosyl-DNA phosphodiesterase 1 (TDP1): qHTS in cells in absence of CPT; Potency, µM (doses to about 46.2 µM), inactives show top-dose activity change, negative = growth inhibition, hits mostly inhibitors; AID 686978, 2013; DT40 Tdp1-/- hTDP1 cells, no CPT, ATP luminescence, 48 h; 15% of 420,000 active; note: potency is the fitted concentration of half-maximal effect; nearly all actives have a fitted effect of over 55% in size
#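 Chicken DT40 Tdp1-/- cells stably complemented with human TDP1 were seeded at 400 cells/well with DMSO in place of 20 nM camptothecin. After compound pinning, cells grew at least 48 hr at 37 °C; viability read by CellTiter-Glo luminescence.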
# HT1080-NT tox = qHTS for induction of synthetic lethality in tumor cells producing 2HG: qHTS for the HT-1080-NT fibrosarcoma cell line; HT-1080-NT fibrosarcoma viability, CellTiter-Glo ATP luminescence, 48 h; Potency, µM (titrated, usually from 46.1 µM), inactives show top-dose activity, negative = less viability, actives largely listed as cytotoxic; 1.6% of 360,000 active; AID 686970, 2013;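 note: NT is the 2HG producing partner of a matched IDH1 knockdown line; potency is the fitted concentration of half-maximal effect; 0% = DMSO-treated cells and -100% = media-only wells without cells; nearly all actives have a fitted effect of over 55% in size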
#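 750 cells/well, RPMI + 5% FBS; 2 h settle, compound pin-transfer, 48 h at 37 degrees C. CellTiter-Glo 10 min RT, luminescence. Normalized to DMSO and media-only wells.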
# HT1080 IDH1KD tx = qHTS for induction of synthetic lethality in tumor cells producing 2HG: qHTS for the HT-1080-IDH1KD cell line. Potency, µM (series often up to 46.1 µM), for the others: at the top dose activity, negative = toxicity, most hits filed as cytotoxic. AID 686971, 2013. HT-1080 IDH1 knockdown viability, ATP luminescence, 48 h. 2% of 360,000 active;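 note: potency is the fitted concentration of half-maximal effect; 0% = DMSO wells and -100% = cell-free medium wells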
#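 HT-1080-IDH1KD cells (IDH1 knocked down), 750/well in RPMI with 5% FBS, treated with compound 48 h at 37 degrees C. Viability by CellTiter-Glo luminescence, normalised to DMSO and no-cell wells; concentration-response curves classed.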
# uPA generation = qHTS for Inhibitors of Cell Surface uPA Generation | 0.31% of 330,000 active | cell surface uPA generation assay, qHTS | Potency, µM (series often up to 38.3 µM), for inactives: at the highest dose activity change, negative = inhibition, usual class: inhibitors; active = well fitted inhibition curve with a large enough effect; inconclusive = small, poorly fitted or top-dose-only effect; inactive = no such curve, though single readings can be large or run the other way; tested in mouse RAW 264.7 cells; note: potency is the fitted concentration of half-maximal effect; nearly all actives have a fitted effect of over 55% in size
# * = called active by the depositor; i = inactive; u = inconclusive; x = no result shown. Unless noted, calls come from the whole dose curve; as a rule, active = well fitted curve in the direction sought with a large enough effect; inconclusive = small, poorly fitted or top-dose-only effect, or another doubt; inactive = no such curve, though single readings can be large; an effect the other way counts as inactive or inconclusive. Unless noted, % is set by controls: 0 for no effect and ±100 for the full control effect.
SMILES,IL-1B inflam inh,TDP1 cell CPT,DT40 TDP1 no CPT,HT1080-NT tox,HT1080 IDH1KD tx,uPA generation
COc1ccc(C)cc1-n1nnnc1SCc1cn2ccsc2n1,8,u,u,-15%,-16%,-4%
COc1ccc(OC)c(Nc2cc(C)nc3ccccc23)c1,-13,18µM*,18µM*,u,u,x
COc1cc(/C=C(/C(=O)c2cccs2)c2nc3ccccc3[nH]2)cc(OC)c1O,-98*,u,16µM*,u,u,-10%
Cc1cccc(/C=C\c2nc3ccccc3c(=O)[nH]2)c1,-4,21µM*,18µM*,u,5.8µM*,-11%
COc1ccc(S(=O)(=O)NCCc2cn3nc(C)c(C)nc3n2)cc1C,-13,-9%,13%,14%,5%,4%
Cc1cccc(-n2c(-c3ccccc3)c[nH]c2=S)c1C,-4,u,12µM*,-4%,-8%,0%
Cc1ccccc1N=C1NC(=O)/C(=C/c2cccn2-c2cccc(C(=O)O)c2)S1,52,8%,3%,9%,11%,4%
Cn1ncc(N=Cc2c(O)ccc3ccccc23)c1C(=O)N1CCOCC1,19,1%,-20%,1%,4%,3%
Cc1ccc(C(=O)NCc2ccccc2F)cc1S(=O)(=O)N1CCCC1,9,13%,-1%,-1%,2%,2%
O=C(Nc1ccc(C(=O)N2CCOCC2)cc1)Nc1cccc2ccccc12,25,-15%,0%,10%,2%,-2%
COc1ccc(Nc2c(C3CC3)nc3nc(C)cc(C)n23)cc1,52,u,u,7%,-11%,x
CCOC(=O)[C@]12CCC=C1N(Cc1ccc3c(c1)OCO3)C(=O)[C@H](CC(=O)N1CCN(C(=O)c3ccco3)CC1)C2,-13,u,-13%,12%,4%,x
Cc1ccc(S(=O)(=O)NC(=O)c2ccccc2C)cc1,-11,1%,11%,u,22%,13%
COc1ccc(NC(=O)CC2C(=O)N(c3ccc(C)cc3)C(=O)N2Cc2cccnc2)cc1 (stereo not drawn),x,-27%,u,x,x,x
CCCn1c(N)c(C(=O)CN(C)CC(=O)Nc2ccc(C)cc2)c(=O)[nH]c1=O,10,-10%,-24%,-7%,1%,3%
Oc1ccc2ccccc2c1/C=N/c1nc2c(s1)CCCC2,0,u,29µM*,u,23µM*,2%
C[C@H](CO)N1C[C@H](C)[C@H](CN(C)Cc2ccc(-c3ccccc3)cc2)Oc2ccc(NS(=O)(=O)c3ccccc3)cc2CC1=O,-28,16µM*,18µM*,u,u,u
COc1cc(OC)c(OC)cc1/C=C/c1ccnc2ccccc12,-14,13µM*,16µM*,u,u,-11%
CS(=O)(=O)N1CCN(c2ccnc3cc(Cl)ccc23)CC1,-9,-16%,u,-27%,-14%,4%
CCN1CCN(c2ccc(S(=O)(=O)N3CCOCC3)cc2NC(=O)C(C)Oc2ccc(Cl)cc2)CC1 (stereo not drawn),-8,u,18µM*,-19%,-2%,-1%
N#Cc1nc(-c2ccc(F)cc2)oc1N1CCCC1,-12,7.3µM*,21µM*,12%,9%,0%
Oc1c(Br)cc(Br)cc1C=Nc1ccc2c(c1)OCCO2,26,-11%,u,-15%,-13%,-14%
Cc1ccc(S(=O)(=O)N2CC3C(=O)C[C@@H](c4ccccc4)N(S(=O)(=O)c4cccc(Cl)c4)C3CC2c2ccccc2)cc1 (stereo partly drawn),-1,u,23µM*,-4%,-5%,x
